Screening results from PubChem.
An excerpt weighted towards active compounds, which were near 5.9% of everything screened.
AHR act: AHR activators, primary screen, cell-based, luminescence, luciferase reporter, human; Aryl hydrocarbon receptor (Homo sapiens), P35869; AHR-responsive luciferase reporter cells; activation, % at 5 µM; 2.5% of 320,000 active; AID 2796, 2010; in the data active = activation above about 47%
HSP90 refold inh: HSP90 inhibitors, primary screen, cell lysate, luminescence. AID 1789, 2009. 0.91% of 290,000 active. inhibition, % at 5.6 µM. Rabbit reticulocyte lysate, luciferase refolding luminescence, 3 h. Heat shock protein HSP 90 (rabbit reticulocyte lysate; luciferase refolding);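 active = inhibition above the screen-wide mean plus 3 SD, computed separately per campaign, cut at about 16% in these data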;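 note: inhibitors lower the luminescence because luciferase stays unfolded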
HSF-1 act: HSF-1 activators, primary screen, NIH3T3-HGL cells, MG132 stress, luminescence, single point; NIH3T3-HGL HSF-1 luciferase reporter, 8 h; 100% = twice DMSO control signal; activation, % at 9 µM; 1.7% of 300,000 active;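 active = mean replicate activation of at least 50% with a set share of replicates each reaching 50%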
HSF1 inhib: HSF1 inhibitors in luciferase reporter cells, primary screen, cell-based, NIH3T3, luminescence | NIH3T3-HGL HSE-luciferase, MG132-induced, luminescence 8 h; active compounds read low | activity change, negative = inhibition, % at 7.5 µM (by protocol) | 0.77% of 300,000 active;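 active = more than half of replicate wells show activity change below -50%, luminescence cut by over half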;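 note: luciferase reports HSF-1 transcriptional activity via heat shock element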
NR0B1 inh: DAX1 (NR0B1) inhibitors, primary screen, cell-based, HEK293, Gal4-DAX1, luciferase luminescence | Nuclear receptor subfamily 0 group B member 1 (Homo sapiens), P51843 | HEK293 Gal4-DAX1 luciferase reporter | inhibition, % at 6.75 µM | 0.99% of 340,000 active;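 active = inhibition above the mean over all tested compounds plus 3 SD, cut at about 4.2% in these data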;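 note: inhibition shows as a rise in luminescence from relieved DAX1 repression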
FXN GAA850 act: FXN promoter activators, primary screen, cell-based, luciferase luminescence, HEK293 lucGAA850; HEK293 lucGAA850 FXN promoter luciferase reporter, 24 h; percent of 10 µM SAHA response; activation, % at 6 µM; 0.56% of 360,000 active;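 active = activation above the average of all compounds screened plus 3 SD, cutoff fixed separately per campaign, cut at about 7.5% in these data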
HSP90 inh confirm: HSP90 inhibitors, confirmation, cell lysate, luminescence; shares compounds with HSP90 refold inh; rabbit reticulocyte lysate, luciferase refolding luminescence, 3 h; inhibition, % at 5.9 µM; 64% of 2,300 active; in the data active = inhibition above about 18%
luciferase ctr: firefly luciferase inhibitors, HSP90 counter-screen, confirmation, artefact control for HSP90 inhibitor project, biochemical, luminescence, triplicate; shares compounds with HSP90 refold inh; purified native firefly luciferase; inhibition, % at 5.9 µM; 48% of 2,300 active; AID 1847, 2009;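 active = inhibition above the mean inhibition of all tested sample wells plus 3 SD, cut at about 10% in these data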
Target sequence (P08659 whole entry, looked up): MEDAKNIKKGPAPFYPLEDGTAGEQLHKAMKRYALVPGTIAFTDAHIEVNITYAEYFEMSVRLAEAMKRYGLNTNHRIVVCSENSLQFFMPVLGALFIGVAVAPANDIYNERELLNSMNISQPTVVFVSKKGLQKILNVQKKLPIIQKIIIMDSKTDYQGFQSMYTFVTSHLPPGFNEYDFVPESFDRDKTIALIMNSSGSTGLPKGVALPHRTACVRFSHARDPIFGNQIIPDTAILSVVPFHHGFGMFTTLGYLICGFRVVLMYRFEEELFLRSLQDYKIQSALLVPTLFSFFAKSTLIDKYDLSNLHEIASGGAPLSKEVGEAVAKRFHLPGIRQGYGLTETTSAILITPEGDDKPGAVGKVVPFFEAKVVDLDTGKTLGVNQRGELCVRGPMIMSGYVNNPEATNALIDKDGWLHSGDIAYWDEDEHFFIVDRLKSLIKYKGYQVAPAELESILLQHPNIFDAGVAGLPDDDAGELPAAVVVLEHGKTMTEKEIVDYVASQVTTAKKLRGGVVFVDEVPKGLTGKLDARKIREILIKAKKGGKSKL
A number is an active result; i = inactive; ? = inconclusive; nt = no result given.

SMILES | AHR act | HSP90 refold inh | HSF-1 act | HSF1 inhib | NR0B1 inh | FXN GAA850 act | HSP90 inh confirm | luciferase ctr
O=C(CSc1nc2ccccc2[nH]1)NCCc1ccc(Cl)cc1 | i | 25.1 | i | i | i | i | i | i
CN(C)c1ccc(C(=O)Nc2nc3c(s2)CCCC3)cc1 | i | 27 | i | i | i | i | 59 | 58
O=C(O)CCc1ncc(C(F)(F)F)cc1Cl | i | i | i | i | i | i | nt | nt
C=CCc1ccc(OCc2ccc(C(=O)OC)o2)c(OC)c1 | i | 25 | 59 | i | i | i | 55 | i
O=C(Nc1nc2ccccc2[nH]1)NC1CCCCC1 | i | 23 | i | i | i | i | 24 | i
COCC(C)n1c(C)cc(C(=O)COC(=O)c2cccn2C)c1C (stereo unspecified) | i | nt | nt | nt | i | i | nt | nt
O=C1[C@H]2[C@@H](c3ccc(F)cc3)N3C(=O)N(c4cccc(Br)c4)C(=O)[C@@]3(Cc3ccccc3)[C@H]2C(=O)N1C1CCCCC1 | i | nt | i | i | i | i | nt | nt
COc1ccc(-c2ccn(-c3cccc(F)n3)n2)cc1 | nt | 22 | nt | nt | i | i | 33 | 18
Cn1cc(/C=C2\SC(=S)N(NC(=O)c3ccccc3)C2=O)c2ccccc21 | i | i | i | i | i | i | nt | nt
Cc1ccsc1/C=N\NC(=O)c1n[nH]c2c1CCC2 | i | 19.9 | i | i | i | i | 47.5 | 43.0
O=C(O)c1ccc(N/N=C/c2cn(Cc3ccccc3F)c3ccccc23)cc1 | i | 36.4 | i | -63.6 | i | i | 38.5 | 32.0
Cc1cc(C(=O)COC(=O)C23CC4CC(CC(O)(C4)C2)C3)c(C)n1-c1c(C)n(C)n(-c2ccccc2)c1=O | i | i | i | i | i | i | nt | nt
CC(C)(C)c1ccc(C(=O)NC(=S)Nc2sc3c(c2C#N)CCC3)cc1 | i | i | i | i | i | i | nt | nt
CC(C)N1CCN(Cc2cccc(-c3ccco3)c2)CC1CCO (stereo unspecified) | i | i | i | i | i | i | nt | nt
N#CC1=C2C=CC=CN2CC1=O | i | 20 | i | i | i | i | i | i
Cc1cc2cc(CNC(=S)NC3CCCCC3)ccc2n1C | i | 19.6 | i | i | i | i | i | i
CC(=O)Nc1ccc(NC(=O)CN(c2ccc([N+](=O)[O-])cc2)S(=O)(=O)c2ccccc2)cc1 | i | i | i | i | i | i | nt | nt
Cc1ccc(NC2CCCCC2NS(=O)(=O)c2ccccc2)c(C)c1 (stereo unspecified) | i | i | i | i | i | i | nt | nt
COc1ccc(C(=O)Nn2c(SCC(=O)NCC3CCCO3)nc3ccccc3c2=O)cc1 (stereo unspecified) | i | 63 | i | -66 | i | i | 78 | 72
Cc1cc(C)cc(OCC(=O)NCc2nc(-c3ccccc3)no2)c1 | i | i | i | i | i | i | nt | nt
COc1cccc2cc(-c3csc(NC(=O)CCC(=O)NCCCN4CCC(C)CC4)n3)c(=O)oc12 | i | 27 | i | i | i | i | i | i
COc1ccc(-c2cn3c(C)c(C(=O)Nc4cccc(C)n4)sc3n2)cc1 | i | 77 | i | i | i | i | 73 | i
Cc1c(/C(O)=C2\C(=O)C(=O)N(CCN(C)C)C2c2ccccc2)cnn1-c1ccccc1 (stereo unspecified) | i | 27 | i | -63 | i | i | i | i
COc1cc(/C=N/Nc2ccc(C(=O)O)cc2)ccc1O | i | 38 | i | i | i | i | 63 | 54
CCOC(=O)c1nc(N/N=C/c2ccccc2)sc1Br | i | 21.1 | i | i | i | i | 27.8 | i
SMILES | AHR act | HSP90 refold inh | HSF-1 act | HSF1 inhib | NR0B1 inh | FXN GAA850 act | HSP90 inh confirm | luciferase ctr
Cn1c(C(=O)NCc2ccc3c(c2)OCO3)cc2sccc21 | i | i | i | i | i | i | nt | nt
CC(C)(C)OC(=O)NCC1CCC(C(=O)NC[C@H](CC(=O)O)c2ccc(Cl)cc2)CC1 (stereo partly specified) | i | i | i | i | i | i | nt | nt
O=C(NCC(=O)N1CCCC(C(F)(F)F)C1)c1ccc(Br)o1 (stereo unspecified) | i | nt | i | i | i | i | nt | nt
CCC(C)c1ccc(OCc2ccc(C(=O)O)o2)cc1 (stereo unspecified) | i | 93.6 | i | -52.7 | i | i | 91.9 | 81.5
CCCc1noc(-c2cccc([N+](=O)[O-])c2)n1 | i | i | i | i | i | i | nt | nt
Cc1cccc(C(=O)N2CCN(c3ccc(C(F)(F)F)cn3)CC2)c1C | i | 38.4 | i | i | i | i | i | i
COc1ccccc1N1CCN(C(=O)CCC(=O)Nc2nnc(C(C)C)s2)CC1 | i | i | i | i | i | i | nt | nt
CC(=O)c1cc(Cl)ccc1OC(=O)c1ccco1 | i | i | i | i | i | i | nt | nt
O=C1C(Nc2ccc(O)cc2)=C/C(=N/S(=O)(=O)c2cccs2)c2ccccc21 | nt | 73 | i | -93 | i | i | 91 | i
COc1cc(Cl)c(C)cc1NC(=O)c1ccccc1-n1cnnn1 | i | nt | nt | nt | i | i | nt | nt
O=C(O)c1ccc(N/N=C/c2ccc3nccnc3c2)cc1 | i | 92 | i | -81 | i | i | 92 | 85
COc1cc(/C=N/NS(=O)(=O)c2ccc3ccccc3c2)ccc1OCCN1CCOCC1 | i | i | i | i | i | i | nt | nt
Oc1ccccc1N=Cc1sc2ccccc2c1Cl | i | i | i | i | i | i | nt | nt
CCNC(=S)Nc1ccc(-c2nc3ccccc3[nH]2)cc1 | i | i | ? | i | i | i | nt | nt
c1ccc(CN2CCOCC2)cc1 | i | i | i | i | i | i | nt | nt
O=C(Nc1cccc(-c2csc(Nc3ccccc3)n2)c1)c1cc([N+](=O)[O-])cc(C(F)(F)F)c1 | i | i | i | i | i | i | nt | nt
O=C(O)C1CC=CCC1C(=O)Nc1ccccc1C(=O)N1CCN(c2ccc(Cl)cc2)CC1 (stereo unspecified) | i | i | i | i | nt | i | nt | nt
CC(=O)c1cccc(Nc2nc(-c3sc(N)nc3C)cs2)c1 | 49 | 52 | i | i | i | i | i | i
O=C(CSc1nnc2ccc(-c3cccnc3)nn12)Nc1cccc(F)c1 | nt | nt | i | i | i | i | nt | nt
S=C(c1ccc(N2CCCC2)c(Br)c1)N1CCCCC1 | i | 22.3 | i | i | i | i | i | i
Cc1c(NC(=O)c2ccccc2N)cccc1C(=O)O | i | 20 | i | i | i | i | i | i
Cc1ccc(-c2noc(-c3ccccc3C(=O)NCc3ccco3)n2)cc1 | i | i | i | i | i | i | nt | nt
Cc1ccc(NC(=O)C2C3CCCCC32)cc1[N+](=O)[O-] (stereo unspecified) | i | i | i | i | i | i | nt | nt
CN(C)c1cccc2c(/C=N/O)ccc(N(C)C)c12 | i | 52.0 | i | i | i | i | i | i
